A word on the AC50: it is the concentration at which the activity in the assay is half-maximal.

This note sets out measurements from PubChem BioAssay AID1851 (National Center for Advancing Translational Sciences (NCATS), 2009).

Several values for one entry are separate records, joined by “and”; a condition that tells them apart may be missing. Equal entries are not always repeated. In all, about 16,000 compounds went through this assay and about 4,000 (25%) were called active. Roughly 26% stayed inconclusive and do not appear here. Calls come from the whole dose curve; as a rule, active = well fitted curve in the direction sought with a large enough effect; inconclusive = small, poorly fitted or top-dose-only effect, or effect the other way; inactive = no such curve, though single readings can be large or run the other way. Not all results are given here.
% is set by controls: 0 for no effect and ±100 for the full control effect.

Sequence of Cytochrome P450 2C9 (Homo sapiens) (P11712 whole entry, looked up): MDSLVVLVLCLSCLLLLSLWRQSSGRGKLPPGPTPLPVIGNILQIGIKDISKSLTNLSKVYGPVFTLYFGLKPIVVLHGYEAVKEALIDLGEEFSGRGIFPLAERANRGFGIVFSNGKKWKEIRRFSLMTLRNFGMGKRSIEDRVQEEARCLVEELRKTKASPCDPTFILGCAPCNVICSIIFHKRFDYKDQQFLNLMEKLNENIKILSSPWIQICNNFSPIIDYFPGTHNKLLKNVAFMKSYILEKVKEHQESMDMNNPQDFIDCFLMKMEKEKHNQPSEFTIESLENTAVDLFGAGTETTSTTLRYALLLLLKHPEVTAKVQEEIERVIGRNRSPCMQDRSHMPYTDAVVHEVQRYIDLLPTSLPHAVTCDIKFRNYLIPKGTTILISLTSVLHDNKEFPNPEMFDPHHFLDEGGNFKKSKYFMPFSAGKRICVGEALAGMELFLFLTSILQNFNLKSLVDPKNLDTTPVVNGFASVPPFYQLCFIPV

The test addresses Cytochrome P450 2C9 (Homo sapiens) (UniProt P11712). Put plainly: Cytochrome panel assay with activity outcomes. The settings on record: recombinant CYP, pro-luciferin dealkylation, luminescence, p450-cyp2c9; series mostly up to 57.1 µM.
Consider `COC(=O)c1cc2c(ccn2-c2ccc(F)cc2)n1CC(C)C`, for which the AC50 is 10 µM (active).
As for `CCOc1ccc(-n2c(=O)[nH]cc(C(=O)N3CCCc4ccccc43)c2=O)cc1`, the AC50 is 12.6 µM (active).
Regarding `O=C(Nc1ccc2ncccc2c1)Nc1ccc2ncccc2c1`, the activity, negative = inhibition was 4.23% [at 11.4 µM] (inactive).
Take `C[C@@H](CC(=O)O)[C@@H](N)C(=O)O`: the AC50 result was “inactive”.
Regarding `CC(=O)N[C@@H]1CONC1=O`, the activity, negative = inhibition is -5.39% [at 11.4 µM] (inactive).
As to `COC(=O)C/C=C\[C@@H](C)[C@@H](/C=N\OC[C@@H](O)[C@H]1O[C@H]2OC(C)(C)O[C@H]2[C@@H]1O)NS(=O)(=O)c1ccc(C)cc1`, the activity, negative = inhibition is 2.11% [at 11.4 µM] (inactive).
For the compound `C=CCN1CCc2cc(O)c(O)cc2[C@H](c2ccccc2)C1`, the AC50 result was “inactive”.
Same read-out and setting: under `COc1c(O)cc2c(c1O)[C@@H]1O[C@@H](CO)[C@@H](O)[C@@H](O)[C@@H]1OC2=O` stands “inactive”; under `NC(=O)C1(N2CCCCC2)CCN(C(=S)Nc2ccc(Cl)cc2)CC1`, “inactive”.
For the compound `O=S(=O)(/N=C(\Sc1ccccc1)c1ccccc1)c1ccc(Cl)cc1`, the AC50 was 3.98 µM (active).
On to `CC(C)(C)c1cc2cccnc2n1Cc1cccc(F)c1`, for which the AC50 entry was “inactive”.
Same read-out and setting: with `CC(C)(C)OC(=O)N1CCCC1C(=O)NCCc1ccccc1` (stereo not drawn) the entry was “inactive”.
Regarding `COC(=O)C/C=C\[C@@H](C)[C@@H](/C=N\OC[C@@H](O)COCc1ccco1)OC`, the activity, negative = inhibition is -26.7% [at 11.4 µM] (inactive).
On to `CC(C(=O)Nc1ccccc1Sc1ccccc1)N(c1ccccc1)S(C)(=O)=O` (stereo not drawn), for which the AC50 is 4.47 µM (active).
Regarding `CNc1ncncc1-c1ccccc1C`, the activity, negative = inhibition was -4.77% [at 2.29 µM] (inactive).
For `CC1(C)CC2(CCO1)OC(=O)CC2C(=O)NCCc1ccccc1` (stereo not drawn), the AC50 result is “inactive”.
Take `Cc1oc(-c2ccccc2F)nc1CS(=O)(=O)CC(=O)NCCCN(C)C1CCCCC1`: the AC50 entry was “inactive”.
As for `CO[C@H]1COC(=O)C/C=C\[C@@H](C)[C@H](OC)COC(=O)CCC[C@@H]1C`, the activity, negative = inhibition is 9.38% [at 11.4 µM] (inactive).
For the compound `CCN(CC)CCOC(=O)C(c1ccccc1)c1ccccc1`, the activity, negative = inhibition was -4.53% [at 25.6 µM] (inactive).
In the case of `CO[C@@H](NC(N)=O)C(=O)O`, the activity, negative = inhibition is 25.8% [at 11.4 µM] (inactive).
As for `CC(C)(C)NC(=O)COC(=O)c1cncc(Br)c1`, the AC50 entry is “inactive”.
Same read-out and setting: under `CC1(CCC#N)N=C(SCCC#N)N(c2ccccc2)C1=O` (stereo not drawn) stands “inactive”; under `CCN1CCN(CCCNC(=O)C(NC(=O)C2CCC(C)CC2)C(C)C)CC1` (stereo not drawn), “inactive”; under `O=C(c1ccccc1)c1ccc2n1CC[C@H]2C(=O)O`, “inactive”.
Turning to `O=C1C[C@@H](O)[C@@H](O)[C@H]2[C@@H]3C(=O)N(c4cccc(Oc5ccccc5)c4)C(=O)[C@@H]3CC[C@H]12`, the activity, negative = inhibition is -10.3% [at 11.4 µM] (inactive) and 1.22% [at 11.4 µM] (inactive).
Turning to `Cc1ccc(/C=C/C(=O)N2CC(C)CC(C)C2)o1` (stereo not drawn), the AC50 is 15.8 µM (active).
`Cc1cc(CNC(=O)[C@@H]2C[C@H]2[C@@H](NP(=O)(c2ccccc2)c2ccccc2)c2ccccc2)nn1C`: the AC50 result is “inactive”.
With `c1ccc2[nH]c(NC3=NCCC3)nc2c1`, the AC50 result is “inactive”.
With `CCn1c(O)c(/C=C2\C=Nc3ccccc32)sc1=Nc1ccc(C)cc1`, the AC50 is 2.24 µM (active).
For `CC(=O)Nc1ccc(N2C(=O)CSC2c2c(F)cccc2Cl)cc1` (stereo not drawn), the AC50 is 10 µM (active).
On to `O=C(N/N=C1/C[C@@H](O)[C@@H](O)[C@@H]2[C@@H]3C(=O)N(Cc4ccccc4)C(=O)[C@H]3CC[C@@H]12)OCc1ccccc1`, for which the activity, negative = inhibition was 9.14% [at 11.4 µM] (inactive).
On to `N[C@H](CCCP(=O)(O)O)C(=O)O`, for which the AC50 result was “inactive”.
Same read-out and setting: with `COCC(=O)N1CCC2(CCN(Cc3ccccc3OC)CC2)CC1` the entry was “inactive”; with `COC(=O)c1ccc(C(NC(=O)c2ccco2)[C@]2(C)C[C@H]2C2CCCCC2)cc1` (stereo partly drawn), 10 µM (active).
`CCc1nnc(NC(=O)c2cc(-c3ccccc3)nn2-c2ccccc2)s1`: the AC50 is 8.91 µM (active).
On to `CCCCOc1ccc(CC(=O)NO)cc1`, for which the activity, negative = inhibition was -15.6% [at 25.6 µM] (inactive).
`C[C@H](Cc1ccc(O)c(O)c1)[C@@H](C)Cc1ccc(O)c(O)c1`: the AC50 was 12.6 µM (active).
On the same count and under the same terms, under `Cc1nc2c([nH]1)c(=O)n(C)c(=O)n2Cc1ccco1` stands “inactive”; under `O=c1cc(-c2ccccc2)[nH]n1-c1ccc([N+](=O)[O-])cc1`, 10 µM (active).
Still for that read-out and setting: with `Cc1ccc(NC(=O)c2c(C(F)(F)F)nn(C)c2SCc2cccc(C(F)(F)F)c2)cc1C` the figure was 0.891 µM (active); with `C[N+]1(C)C[C@@H](O)C[C@@H]1C(=O)[O-]`, “inactive”.
Turning to `N#Cc1cccc(-c2nc3cnc(N4CCOCC4)nc3n(C[C@H]3CCCO3)c2=O)c1`, the AC50 entry is “inactive”.
Same read-out and setting: under `COc1ccc(CNc2nc(-c3cccc(NS(C)(=O)=O)c3)nc3ccccc23)c(OC)c1` stands 0.158 µM (active); under `Cc1ccc(S(N)(=O)=O)cc1NC(=O)/C=C/c1cccs1`, “inactive”; under `CC(=O)Oc1ccc2ccccc2c1C(NC(=O)Cc1ccccc1)c1ccc(Cl)cc1` (stereo not drawn), 1.78 µM (active).
As for `COC(=O)[C@@]1(Cc2ccccc2)[C@H]2c3cc(C(=O)N4CCCC4)n(Cc4ccc(O)c(OC)c4)c3C[C@H]2CN1C(=O)c1ccccc1`, the AC50 is 2.51 µM (active).
On the same count and under the same terms, with `O=C(c1cnc(-c2ccccc2)s1)c1ccc(Cl)cc1Cl` the figure was 20 µM (active); with `O=C(N/N=C/c1cc([N+](=O)[O-])ccc1N1CCNCC1)c1ccc([N+](=O)[O-])cc1`, “inactive”.
With `CC(C)CN1CC[C@@]2(CCCN(C(=O)c3csnn3)C2)C1`, the AC50 entry is “inactive”.
Consider `Cc1ccc(N2C(=O)c3n[nH]c(C)c3C2c2ccccn2)cc1` (stereo not drawn), for which the AC50 entry is “inactive”.
Consider `CCN(CC)CCN1C(=O)c2cccc3cc(N)cc(c23)C1=O`, for which the activity, negative = inhibition was 13.4% [at 11.4 µM] (inactive).
Take `CC[n+]1c(P(=O)([O-])c2ccccc2)[nH]c2ccccc21`: the AC50 result is “inactive”.
On the same count and under the same terms, with `COc1cc([C@@H](O)CO)ccc1OS(=O)(=O)O` the entry was “inactive”.
Turning to `O=C(c1cccc(F)c1)N1CCC2(CCN(Cc3ccccc3)CC2)CC1`, the AC50 result was “inactive”.
Same read-out and setting: under `CCN(CC)S(=O)(=O)c1ccc(OC)c(NC(=O)c2cc([N+](=O)[O-])ccc2Cl)c1` stands “inactive”; under `COc1ccc(CO/N=C/c2c(C)[nH]c(=O)[nH]c2=O)cc1`, “inactive”.
Same read-out and setting: with `CN1c2ccccc2Oc2c(c(=O)n(C)c(=O)n2C)C1c1cccc([N+](=O)[O-])c1` (stereo not drawn) the figure was 4.47 µM (active); with `O=c1oc2ccccc2cc1-c1csc(NN=C2CCCCC2)n1`, 3.55 µM (active).
